Several values for one entry are separate records, joined by “and”; a condition that tells them apart may be missing. Identical values can stand only once. Inconclusive results are not listed. A call without a number means that no potency is given here. Where a structure was tested more than once in an assay, its records may differ in their call. Activity calls are given as the source filed them. The call rests on the fitted dose curve; in most records, active means well fitted cell-killing curve with a large enough effect in the repeat runs; inconclusive means weak or mixed curves; inactive means no such curve, though single readings can be large or run the other way.
Potency means the concentration at half of the fitted maximal effect.

This assay in a line: qHTS assay for identifying genotoxic compounds that show differential cytotoxicity against isogenic chicken DT40 cell lines with known DNA damage response pathways - Rad54/Ku70 mutant cell line (AID 743015). Further: nearly all actives have a fitted effect of over 60% in size. The conditions noted are these: DT40 Rad54/Ku70 mutant viability, CellTiter-Glo, 40 h; series mostly up to 66.8 µM. From the text:
National Center for Advancing Translational Sciences [NCATS]
NIH Chemical Genomics Center [NCGC]
U.S. Environmental Protection Agency [EPA]
National Institutes of Environmental Health Sciences [NIEHS]
National Toxicology Program [NTP]
U.S. Food and Drug Administration [FDA]
DNA repair pathways play a critical role in cellular homeostasis by repairing DNA damage induced by endogenous processes and xenobiotics. Isogenic chicken DT40 cell lines deficient in different DNA repair pathways can be used to identify genotoxic compounds and aid in characterizing the nature of the DNA damage induced. Two DNA repair-deficient cell lines with disrupted genes, Rad54/Ku70 or Rev3, were used to screen the Tox21 10K compound library. Possible genotoxicity was based on the presence of a significant increase in cytotoxicity in one or more of the DNA repair-deficient cell lines compared to that observed in the parental DNA repair-proficient cell line. CellTiter Glo viability assay (Promega, Madison, WI) was used to measure cell viability in these cells after compound treatment. This assay includes the data from the Rad54/Ku70 mutant cell line.
Tox21 Assay Protocol Summary:
300 DT40 mutant cells in 5 uL/well were dispensed into white, solid-bottom 1536-well plates using a Multidrop Combi (ThermoFisher Scientific, Waltham, MA) dispenser. After the assay plates were incubated at 37 C/5% CO2 for approximately 0.5 hour, 23 nL of compounds dissolved in DMSO, positive controls or DMSO only was transferred into the assay plate by a pintool work station (Kalypsys, San Diego, CA). The assay plates were incubated at 37 C/5% CO2 for 40 hours. After 5 uL per well of CellTiter-Glo reagent was added into each well of the assay plates, the plates were incubated for 30 min at room temperature and the luminescence intensity of the plates was measured using a ViewLux (PerkinElmer, Shelton, CT) plate reader.
(Quantitative high-throughput screening tests each substance at several concentrations.)
For `CCCCCCC(CO)CCCC` (stereo not given), the Potency entry was “inactive”.

As for `CC(=O)C(C)=O`, the Potency result was “inactive”.

Take `Cc1ccc(S(=O)(=O)NC(=O)NC2CCCCC2)cc1`: the Potency entry was “inactive”. For the compound `C=C(C)c1ccccc1`, the Potency entry was “inactive”. Consider `C=CCOC(=O)COCCC(C)C`, for which the Potency entry is “inactive”. The entry for `Cc1ccc(Nc2c(F)cccc2Cl)c(CC(=O)O)c1` is “inactive”. The entry for `CC(=O)NNC(C)=O` is “inactive”; for `C=Cc1ccc(OC(C)=O)cc1` it is “inactive”; for `CCCCC[C@H](O)/C=C/[C@H]1[C@H](O)CC(=O)[C@@H]1C/C=C\CCCC(=O)O` it is “inactive”. As for `Cc1ccc(Cl)cc1N`, the Potency entry was “inactive”.

With `CC(C)(C)S`, the Potency entry is “inactive”.

In the case of `BrC(Br)C(Br)Br`, the Potency entry is “inactive”. The entry for `CC(=O)C(=O)CC(C)C` is “inactive”; for `CC/C=C\C/C=C\C/C=C\CCCCCCCC(=O)OCC` it is 70.1 µM (active); for `C[C@@H]1C[C@H]2[C@@H]3CCC4=CC(=O)C=C[C@]4(C)[C@@]3(F)[C@@H](O)C[C@]2(C)[C@@]1(O)C(=O)COP(=O)(O)O` it is “inactive”.

`CC(=O)OCCC(C)CC(C)(C)C` (stereo not given): the Potency entry was “inactive”.

With `O=C(O)CN1C(=O)c2cccc3cccc(c23)C1=O`, the Potency result was “inactive”.

Take `O[C@@H](CNC[C@H](O)[C@H]1CCc2cc(F)ccc2O1)[C@@H]1CCc2cc(F)ccc2O1`: the Potency is 11.9 µM (active). As for `OCC(CO)n1cnc(-c2ccc(F)cc2)c1-c1ccnc(Oc2ccccc2)n1`, the Potency was 68.5 µM (active). As for `CC(C)C1CCC(C(=O)N[C@H](Cc2ccccc2)C(=O)O)CC1` (stereo not given in full), the entry is “inactive”.

Consider `CCc1ccc(C)cc1`, for which the Potency result is “inactive”. Consider `Cc1ccc(N(CCO)CCO)cc1`, for which the Potency result is “inactive”.

For the compound `CCCCCCCC/C=C\CCCCCCCC(=O)OCCO`, the Potency was 72.2 µM (active). The figure for `CCCOC(=O)c1c(Cl)c(Cl)c(Cl)c(Cl)c1C(=O)OCCC` is 61.1 µM (active); for `O=C(O)c1ccc(O)cc1O` it is “inactive”. The entry for `CCCCCCCCCCCSCC(=O)O` is “inactive”.

`CCCCC(CC)COS(=O)(=O)O` (stereo not given): the Potency entry is “inactive”.

For the compound `CCCCOC(=O)CCCCC(=O)OCCCC`, the Potency entry was “inactive”. The entry for `CCOC(=O)C(C)O` (stereo not given) is “inactive”; for `CCCCCCCCCCCCCCCC(=O)OCC` it is “inactive”.

Turning to `Nc1ccn([C@H]2CS[C@@H](CO)O2)c(=O)n1`, the Potency entry is “inactive”.

In the case of `[Cl][Nd]([Cl])[Cl]`, the Potency result is “inactive”. Consider `COc1cc(NC(C)CCCN)c2ncccc2c1` (stereo not given), for which the Potency was 12.7 µM (active). The figure for `CNCc1ccc(NC(=O)c2c[nH]c3c2C(=O)CCC3)cc1` is 54.5 µM (active); for `CC(O)Cn1cnc2c1c(=O)n(C)c(=O)n2C` (stereo not given) it is “inactive”. Turning to `CCOC(=O)c1c(N)sc2c1CCN(Cc1ccccc1)C2`, the Potency was 26.6 µM (active). As for `COC(C)(C)OC`, the entry is “inactive”; as for `CCOC(=O)c1ccc(NC(=O)CN2CCCCC2)cc1`, 10.6 µM (active); as for `CCCCCCCCCCCC(=O)OCC(O)CO` (stereo not given), “inactive and 61.1 µM (active)”.

On to `CCCCCCCCCCCCCC(=O)OCC(O)CO` (stereo not given), for which the Potency was 43.3 µM (active).

For the origin of these results see PubChem BioAssay (Tox21).
